The source of these data is PubChem BioAssay AID652042 (Broad Institute, 2013).

Hit rate of the full screen: of about 1,100 compounds, about 350 (32%) were called active. Not all results are given here. Measured potencies and affinities stand elsewhere. A number with no mark means an inactive call. The rule behind the calls is not given here.

This assay can be described thus: CEM21 lymphoblast cell cytotoxicity, dose response, cytotoxicity control for viral fusion inhibitor project, CellTiter-Glo luminescence, cherry-picked (AID 652042). Conditions: CEM21 cells viability, CellTiter-Glo ATP luminescence, 24 h; series mostly up to 35 µM; activity change, negative = cytotoxicity: at the top concentration. (In ATP-based viability assays light output follows the ATP content of the culture.)
For the compound `C[C@H]1CN([C@@H](C)CO)C(=O)Cc2cc(N(C)C)ccc2O[C@H]1CN(C)Cc1ccc(Cl)c(Cl)c1`, the “activity change, negative = cytotoxicity” value is -11.3%.
Next, `C[C@@H]1CN([C@@H](C)CO)C(=O)c2cc(C3=CCCC3)cnc2O[C@@H]1CN(C)Cc1ccc(C(=O)O)cc1`: -7.71%; `O=C(NCc1ccccc1)c1ccc(C(=O)NCc2ccccc2)cc1`: -1.78%.
On to `C=C(C)c1cccc(C(C)(C)NC(=O)Nc2ccc(Cl)cn2)c1`, for which the “activity change, negative = cytotoxicity” value is 0.575%.
Next, `Cc1ncccc1C(=O)N1CCCC(C(=O)c2ccc3c4c(cccc24)CC3)C1` (stereo not given): -1.97%; `CCOc1ccc(N(C)S(=O)(=O)c2cc(-c3cc(C)no3)ccc2C(C)C)cc1`: -27.4%; `Cc1ccc(NC(=O)c2ccc(CN3CCc4ccccc4C3)cc2)cc1`: -25.9%.
To `COc1ccc(NC(=O)c2ccc(Cl)c(S(=O)(=O)N3CCc4ccccc4C3)c2)cn1` belongs -19.1%.
To `Cc1ccc2c(c1)c1c3n2CCN(CCC#N)C3CCC1` (stereo not given) belongs 1.35%; to `CC(CCc1ccco1)NC(=O)CCc1nnc2ccc(NCc3ccccc3Cl)nn12` (stereo not given), -16.5%.
On to `Cc1ccc(S(=O)(=O)N2CCC(=O)N(CCOC(=O)Nc3cccc(Cl)c3)CC2)cc1`, for which the “activity change, negative = cytotoxicity” value is -2.62%.
Turning to `COc1ccc(C)cc1NC(=O)CCNS(=O)(=O)c1ccc2c(c1)CC(C)N2C(C)=O` (stereo not given), the “activity change, negative = cytotoxicity” value is 9.67%.
Next, `COc1ccccc1Oc1ccc(S(=O)(=O)NCc2ccccn2)cc1`: -8.66%.
`O=C(C[C@H]1C[C@@H]2c3cc(NC(=O)C4CCOCC4)ccc3O[C@@H]2[C@@H](CO)O1)NCc1ccccc1F`: the “activity change, negative = cytotoxicity” value was -3.22%.
Next, `CC(C)CCN(N=O)[C@@H](Cc1ccccc1)CN(N=O)[C@@H](Cc1ccccc1)CN(C)N=O`: -15.3%.
Regarding `COc1ccc(-c2cc(=O)oc3c(C)c(O)ccc23)cc1`, the “activity change, negative = cytotoxicity” value is -5.8%.
On to `O=C(NCCc1ccccc1)c1ccc2c(c1)OCCO2`, for which the “activity change, negative = cytotoxicity” value is -9.04%.
To `C=C1CCN([C@@H](Cc2ccccc2)C(=O)NCCC(C)C)S(=O)(=O)c2ccccc21` belongs -5.67%.
Next, `CSCCC(NS(=O)(=O)c1ccc2c(c1)oc(=O)n2C)C(=O)NC1CCCc2ccccc21` (stereo not given): 4.91%; `CC(=O)c1ccc([C@H]2C[C@@]34CN(C(=O)OC(C)(C)C)S(=O)(=O)[C@H]3C[C@H]2O4)cc1`: 2.58%.
Next, `CN(C)CC(=O)Nc1ccc2c(c1)[C@H]1C[C@@H](CC(=O)NCCc3ccccc3)O[C@H](CO)[C@H]1O2`: -2.04% [at 30 µM]; `O=C(Nc1cccc(C(=O)O)c1)Nc1ccc2c(c1)OCO2`: -7.93%; `COc1ccc(NC(=O)C2CCCN2S(=O)(=O)c2ccc3c(c2)CCC(=O)N3)cc1Cl` (stereo not given): -0.458%.
Take `O=C(COc1ccc(-n2cnnn2)cc1)Nc1ccc(F)c(F)c1`: the “activity change, negative = cytotoxicity” value is 3.75%.
`Cn1cccc1C(=O)OCC(=O)NCCc1ccc(S(N)(=O)=O)cc1`: the “activity change, negative = cytotoxicity” value is 6%.
Next, `Cc1cc2c3c(c1)C1(SCC(=O)N1c1ccc(F)cc1)C(=O)N3C(C)(C)CC2C` (stereo not given): -0.52% [at 16 µM].
To `CCN(CC)S(=O)(=O)c1cc(NC(=O)C(=O)c2c(-c3ccccc3)cc3ccccn23)ccc1C` belongs -16%; to `CC(C)N(Cc1nc(-c2ccccc2)no1)C(=O)CN(C)S(=O)(=O)c1ccc(Br)cc1`, -16%.
Turning to `O=C(C[C@@H]1CC[C@@H](NC(=O)c2ccncc2)[C@H](CO)O1)NCCc1ccncc1`, the “activity change, negative = cytotoxicity” value was -1.24%.
Next, `O=C(C[C@H]1CC[C@@H](NC(=O)Nc2ccccc2F)[C@@H](CO)O1)NCc1ccc(Cl)cc1`: 0.724%; `COc1cccc(S(=O)(=O)N[C@H]2CC[C@H](CC(=O)NCc3ccncc3)O[C@@H]2CO)c1`: 1.11%.
Next, `O=C(C[C@H]1C=C[C@@H](NC(=O)Nc2ccccc2F)[C@@H](CO)O1)NCc1ccc(Cl)cc1`: -7.24%; `O=C(NCC[C@@H]1CC[C@@H](NS(=O)(=O)c2ccccc2F)[C@@H](CO)O1)c1ccc(F)cc1`: -1.41%; `COc1cccc(CNC(=O)C[C@@H]2C=C[C@H](NC(=O)C3CCC3)[C@H](CO)O2)c1`: 0.694%.
Next, `COC(=O)[C@@]1(C)[C@H]2C(=O)N(Cc3ccccc3)C(=O)[C@H]2[C@H]2CN=C(SCc3ccc(C#N)cc3)N21`: -13.8%; `CN(C[C@H](Cc1ccccc1)N(C[C@H](c1ccccc1)N(CCc1ccccc1)N=O)N=O)N=O`: -4.42%; `Cc1ccc(C(c2nnnn2CS(=O)(=O)c2ccc(C)cc2)N2CCCC2)cc1` (stereo not given): -1.57%.
Take `N#Cc1ccc(C(c2nnnn2CCc2ccccc2)N2CCCCCC2)cc1` (stereo not given): the “activity change, negative = cytotoxicity” value was -20.5%.
In the case of `COc1ccc(NC(=O)Nc2ccc3c(c2)C(=O)N([C@@H](C)CO)C[C@H](C)[C@H](CN(C)Cc2ccncc2)OCCCC[C@H](C)O3)cc1`, the “activity change, negative = cytotoxicity” value is -11.8%.
Next, `Cc1ccc(C(C(=O)NC2CCCCC2)N(C(=O)c2csnn2)C2CCCC2)o1` (stereo not given): 4.56% [at 16 µM]; `Cc1ccc(-c2nnn(CC(=O)N(CC3CCCO3)C(C(=O)NC3CCCCC3)c3ccc(F)cc3)n2)o1` (stereo not given): -2.01%.
Turning to `COc1ccc(NC(=O)CN2CCC(C(N)=O)(N3CCCCC3)CC2)cc1`, the “activity change, negative = cytotoxicity” value is 5.51%.
Turning to `CC1CCN(C(=O)c2ncn3c2C(=O)N[C@@H](C)C3)CC1`, the “activity change, negative = cytotoxicity” value was -5.66%.
Next, `COc1ccc(-c2cc(C3CCN(c4cc(Cl)nc(N)n4)CC3)[nH]n2)cc1`: -13.3%; `CCOc1ccc(OCc2cccc(C(=O)N/N=C/c3cccnc3)c2)cc1`: -2.87%.
To `CC(c1nc2ccccc2c(=O)[nH]1)N(C)CCOc1ccc(Cl)cc1` (stereo not given) belongs -7.82%; to `Cc1ccc(S(=O)(=O)N(C)C)cc1NC(=O)COc1ccccc1C(=O)Nc1ccccc1`, -16.9%.
To `CC(C)CCN(C(=O)c1csnn1)C(C(=O)NC1CCCC1)c1ccc(F)cc1` (stereo not given) belongs -7.24%.
`Cc1ccccc1CCN(C(=O)c1csnn1)C(C(=O)NC1CCCC1)c1ccncc1` (stereo not given): the “activity change, negative = cytotoxicity” value was -5.49%.
Take `CCOC(=O)c1ccc(NC2c3ncccc3C(=O)N2Cc2ccc(F)cc2)cc1` (stereo not given): the “activity change, negative = cytotoxicity” value was -4.33%.
To `COc1cc(NC2c3ccccc3C(=O)N2Cc2ccccc2)cc(OC)c1OC` (stereo not given) belongs 3.26%.
Next, `COc1ccc(-c2cc(=O)oc3c(C)c(O)c(CN(C)C)cc23)cc1`: 5.55%; `COc1ccc(S(=O)(=O)NNC(=O)C2Cc3c(ccc4ccccc34)O2)cc1` (stereo not given): -11.3%.
To `CN(C)S(=O)(=O)c1ccc(N2CCCC2)c(C(=O)NCCc2ccc(F)cc2)c1` belongs -0.85%.
As for `CC(C)n1c(NCCc2ccccc2)nc2c1c(=O)n(C)c(=O)n2C`, the “activity change, negative = cytotoxicity” value is -25.5%.
As to `CC[C@]1(C(=O)OC)[C@H]2C(=O)N(Cc3ccccc3)C(=O)[C@H]2[C@H]2CN=C(SCc3ccc(C)cc3)N21`, the “activity change, negative = cytotoxicity” value was -9.52%.
To `COc1ccc(CCN2C(=O)c3[nH]nc(-c4ccccc4O)c3C2c2ccc(C)cc2)cc1OC` (stereo not given) belongs -12.2%; to `COc1ccc(OC)c(CN2C(=O)c3ccccc3C2c2nnnn2-c2c(C)cccc2C)c1` (stereo not given), -7.17%; to `COCc1[nH]nc2c1C(c1ccc(F)cc1)N(Cc1ccccc1)C2=O` (stereo not given), -2.79%.
For `COc1ccc(CCN2C(=O)c3[nH]nc(-c4ccccc4O)c3C2c2cccc(O)c2)cc1OC` (stereo not given), the “activity change, negative = cytotoxicity” value was -2.82%.
